LRH-1 inv ag – suppresses constitutive activity of human LRH-1; O00482; HEK293T StAR-luciferase reporter, LRH-1 transfected, 24 h; inhibition, % at 3.6 µM; 360,000 compounds, 0.13% hits;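 active = inhibition above the mean inhibition of all tested compounds plus 3 SD, cut at about 73% in these data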
Gli-Sufu block – antagonists of Gli-Sufu signaling | AID 588413 | Sufu-KO-LIGHT fibroblasts, Gli luciferase reporter luminescence | 340,000 compounds, 0.74% hits | inhibition, % at 5 µM;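 active = inhibition above about 55%, limit read from the data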
NCOA2 inhibitor – human SRC2 (NCOA2) inhibition | HEK293 GAL4-SRC2 luciferase reporter, luminescence | inhibition, % at 9 µM | 370,000 compounds, 0.17% hits | AID 651957;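 active = inhibition above the mean inhibition of all tested compounds plus 3 SD, set per campaign, cut at about 52% in these data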
SRC3 inh – human NCOA3 inhibition | Q9Y6Q9 | HEK293 GAL4-SRC3 luciferase reporter, luminescence | inhibition, % at 3.6 µM | 360,000 compounds, 0.17% hits;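 active = inhibition above a per-campaign cutoff, the mean of all compounds plus 3 SD, cut at about 60% in these data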;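 note: higher means less SRC3-driven luciferase light from the GAL4 reporter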
COUP-TFII inh – blocks human COUP-TFII nuclear receptor; HEK293T NGFI-A luciferase reporter, luminescence; inhibition, % at 8.6 µM; 370,000 compounds, 0.7% hits; AID 686940;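 active = inhibition above a per-plate cutoff, mean inhibition of test wells between control levels plus 3 SD, cut at about 38% in these data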;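 note: cells cotransfected with COUP-TFII expression vector driving the NGFI-A reporter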
NCOA1 inh – inhibitors of human steroid receptor coactivator 1 (SRC1). HEK293 GAL4-SRC1 luciferase reporter, luminescence. inhibition, % at 3.6 µM. 360,000 compounds, 0.12% hits. AID 588354;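 active = inhibition above the campaign mean plus 3 SD, with each screening campaign given its own cutoff, cut at about 60% in these data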
Target sequence (Q15788 whole entry, looked up, the tested form may be a part): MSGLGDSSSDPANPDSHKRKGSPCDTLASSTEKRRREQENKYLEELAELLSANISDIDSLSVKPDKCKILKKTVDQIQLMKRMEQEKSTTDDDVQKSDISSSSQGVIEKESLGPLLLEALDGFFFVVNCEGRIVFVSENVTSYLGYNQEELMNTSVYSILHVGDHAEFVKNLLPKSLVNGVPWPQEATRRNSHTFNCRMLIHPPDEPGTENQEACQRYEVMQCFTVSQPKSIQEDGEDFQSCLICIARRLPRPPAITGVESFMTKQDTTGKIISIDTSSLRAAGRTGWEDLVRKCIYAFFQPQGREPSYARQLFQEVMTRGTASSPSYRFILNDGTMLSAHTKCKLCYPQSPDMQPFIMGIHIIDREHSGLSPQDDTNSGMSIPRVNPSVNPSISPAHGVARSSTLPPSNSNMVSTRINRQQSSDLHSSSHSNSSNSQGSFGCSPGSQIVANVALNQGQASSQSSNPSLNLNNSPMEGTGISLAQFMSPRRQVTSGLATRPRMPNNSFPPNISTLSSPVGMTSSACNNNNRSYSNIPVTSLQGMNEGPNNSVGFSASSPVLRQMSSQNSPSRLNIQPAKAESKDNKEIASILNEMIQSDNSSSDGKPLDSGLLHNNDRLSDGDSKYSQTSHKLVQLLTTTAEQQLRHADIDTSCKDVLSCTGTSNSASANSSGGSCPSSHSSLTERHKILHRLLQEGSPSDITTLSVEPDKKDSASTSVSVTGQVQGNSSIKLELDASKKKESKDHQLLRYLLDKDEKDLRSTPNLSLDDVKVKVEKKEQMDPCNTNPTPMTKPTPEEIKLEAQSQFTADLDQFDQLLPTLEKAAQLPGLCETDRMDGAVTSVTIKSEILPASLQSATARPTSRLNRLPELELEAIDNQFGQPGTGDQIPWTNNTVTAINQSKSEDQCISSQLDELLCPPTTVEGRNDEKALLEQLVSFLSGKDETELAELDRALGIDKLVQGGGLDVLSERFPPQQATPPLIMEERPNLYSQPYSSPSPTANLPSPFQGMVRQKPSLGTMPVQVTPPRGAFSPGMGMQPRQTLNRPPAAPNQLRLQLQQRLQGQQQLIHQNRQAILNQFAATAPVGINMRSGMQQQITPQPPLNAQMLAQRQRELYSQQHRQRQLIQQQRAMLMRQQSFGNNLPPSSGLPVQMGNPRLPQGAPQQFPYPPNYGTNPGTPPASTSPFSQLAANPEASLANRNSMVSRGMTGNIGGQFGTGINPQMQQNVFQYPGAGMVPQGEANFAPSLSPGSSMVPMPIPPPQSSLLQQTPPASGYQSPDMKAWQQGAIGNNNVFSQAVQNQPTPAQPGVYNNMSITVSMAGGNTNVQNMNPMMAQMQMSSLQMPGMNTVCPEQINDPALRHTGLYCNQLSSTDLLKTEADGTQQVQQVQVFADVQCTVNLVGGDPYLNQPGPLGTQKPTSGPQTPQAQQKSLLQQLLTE
Gli antag conf – confirmation of Gli-SUFU pathway antagonists | shares compounds with Gli-Sufu block | Sufu-KO-LIGHT cells, Gli luciferase reporter, luminescence | inhibition, % at 5 µM | 2,500 compounds, 40% hits | AID 602428;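 active = mean inhibition at 5 µM reaching about 45%, limit read from the data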
Gli cytotox – cytotoxicity counter-screen for Gli-SUFU antagonists | shares compounds with Gli-Sufu block | Sufu-KO-LIGHT cells cytotoxicity, ATP luminescence | cytotoxicity, % at 5 µM | 2,500 compounds, 32% hits | AID 651994;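 active = mean cytotoxicity at 5 µM above about 25%, limit read from the data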;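 note: cells exposed to compound overnight for roughly 16 to 18 hours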
Wnt3a counter – inhibits Wnt3a reporter, counter-screen for Gli-SUFU antagonists; shares compounds with Gli-Sufu block; Wnt-LIGHT cells, Wnt3a-driven luciferase reporter, luminescence; inhibition, % at 6.25 µM; 2,500 compounds, 20% hits; AID 651995;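 active = mean inhibition above about 25%, limit read from the data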
Of the large screens only hits and unclear results are named; the others gave an inactive call (follow-up assays come after a bar, where shown). The list is not random: actives were taken first. Their share in the collection is about 1.3%.

CC(C)Oc1ccccc1C1CC(=O)Nc2cc3c(cc21)OCCO3 (stereo not drawn)	none | Gli antag conf 60 | Gli cytotox 59 | Wnt3a counter inactive
CCOc1cc(/C=C2\CCCC(C(=O)C(F)(F)F)=C2O)ccc1O	Gli-Sufu block 59 | Gli antag conf inactive | Gli cytotox inactive | Wnt3a counter inactive
COc1ccc(S(=O)(=O)NCC2CCCN(Cc3ccccc3Cl)C2)cc1 (stereo not drawn)	none
Cc1nc2ccccc2n1CC(=O)NC(C)C1CC2CCC1C2 (stereo not drawn)	Gli-Sufu block 60 | Gli antag conf 54 | Gli cytotox inactive | Wnt3a counter inactive
CCC(CC)NC(=O)CN1CCN(S(=O)(=O)c2cccs2)CC1	none
CCCCCN(C(=O)CCc1cn(CCCCC)c2ccccc12)c1ccc(N(C)c2ccccn2)cc1	none (no result: LRH-1 inv ag, Gli-Sufu block, SRC3 inh, NCOA1 inh)
Cc1nn(-c2ccccc2)c(C)c1/C=N/NC(=O)c1cc(-c2cccs2)[nH]n1	none | Gli antag conf 61 | Gli cytotox 60 | Wnt3a counter inactive
Cc1ccccc1C(=O)NC1CCCCN(Cc2cccc(C(F)(F)F)c2)C1=O (stereo not drawn)	none (no result: LRH-1 inv ag, Gli-Sufu block, SRC3 inh, NCOA1 inh)
O=C(Sc1cccc2cccnc12)c1ccccc1Br	none (no result: Gli-Sufu block)
O=C(N=Nc1c(O)[nH]c2ccc(Br)cc12)c1ccccc1-n1cccc1	Gli-Sufu block 57 | Gli antag conf inactive | Gli cytotox 34 | Wnt3a counter inactive
CC(=O)c1ccc(NS(=O)(=O)c2ccc(C(C)(C)C)cc2)cc1	none
C[C@H](CO)N1C[C@H](C)[C@H](CN(C)C(=O)C2CCCCC2)OCc2cnnn2CCCC1=O	none (no result: LRH-1 inv ag, Gli-Sufu block, SRC3 inh, NCOA1 inh)
COc1cccc(C(C(=O)NCc2ccccc2)N2CCN(CCN3CCOCC3)CC2)c1OC (stereo not drawn)	none (no result: Gli-Sufu block, SRC3 inh, NCOA1 inh)
CCc1ccc(C(CNC(=O)c2ccc3c(=O)n(-c4ccccc4F)c(=S)[nH]c3c2)N(C)C)cc1 (stereo not drawn)	Gli-Sufu block 58.6 | Gli antag conf inactive | Gli cytotox inactive | Wnt3a counter inactive
C/C(=N\NC(=O)c1ccn(C)n1)c1ccc(NC(=O)C2CCC2)cc1	Gli-Sufu block 72 | Gli antag conf inactive | Gli cytotox inactive | Wnt3a counter inactive
C[C@]1(CC/C(=C/CO)CO)[C@H](C=O)CC[C@@]23COC(=O)C2=CCC[C@@H]31	none (no result: Gli-Sufu block)
CCOC(=O)C(NCc1ccco1)(NC(=O)c1ccccc1)C(F)(F)F (stereo not drawn)	none
Cc1ccc2c(c1)c(N=Nc1ccc([N+](=O)[O-])cc1)c(O)n2C	none | Gli antag conf inactive | Gli cytotox inactive | Wnt3a counter inactive
Cc1cc(N2CCN(C(=O)OC(C)(C)C)C[C@H]2C)ccc1Br	none (no result: LRH-1 inv ag, Gli-Sufu block, SRC3 inh, NCOA1 inh)
COc1cc(/C=C2/NC(=O)N(Cc3ccccc3F)C2=O)ccc1O	Gli-Sufu block 71 | Gli antag conf 54 | Gli cytotox inactive | Wnt3a counter 37
Cc1nn(-c2ccccc2)c(C)c1C(=O)OCC(=O)Nc1ccccc1Cl	none (no result: Gli-Sufu block)
COC(=O)c1ccc2c(=O)n(Cc3ccc(C(=O)NCCCN4CCOCC4)cc3)c(=S)[nH]c2c1	none
O=c1c(-c2ccc(Oc3ccccc3)cc2)[n+]([O-])c2ccccc2n1OCc1ccccn1	Gli-Sufu block 94.6 | Gli antag conf inactive | Gli cytotox inactive | Wnt3a counter inactive
Cc1ccc(CN2CCC(n3nccc3NC(=O)c3ccccc3C)CC2)o1	none
CCNc1nc(CSc2ccccc2)nc2sc(C)c(C)c12	Gli-Sufu block 69 | Gli antag conf inactive | Gli cytotox inactive | Wnt3a counter inactive
CC(=O)c1ccc(NS(=O)(=O)c2ccc(C)cc2)cc1	none | Gli antag conf inactive | Gli cytotox inactive | Wnt3a counter inactive
CN(C)c1ccc(NC(=O)CN2CCC(N3CCCCC3)CC2)cc1	none | Gli antag conf inactive | Gli cytotox inactive | Wnt3a counter inactive
COc1ccc(CC(=O)N2CCCc3ccccc32)cc1OC	Gli-Sufu block 91.1 | Gli antag conf inactive | Gli cytotox inactive | Wnt3a counter inactive
O=C(N[C@H](Cc1ccccc1)C(=O)NCCN1CCOCC1)[C@H]1O[C@@H](n2ccc(=O)[nH]c2=O)[C@H](O)[C@@H]1O	none (no result: LRH-1 inv ag, Gli-Sufu block, SRC3 inh, NCOA1 inh)
O=C(Nc1cccc(Cl)c1)Nc1nnc(-c2ccncc2)s1	Gli-Sufu block 57 | Gli antag conf 61 | Gli cytotox inactive | Wnt3a counter 69
CSc1nc2c(c(C(F)(F)F)n1)CC(C)CC2 (stereo not drawn)	Gli-Sufu block 99 | Gli antag conf inactive | Gli cytotox inactive | Wnt3a counter inactive
COc1cc(C(=O)NC2CCN(C)CC2)ccc1Nc1ncc2c(n1)N(Cc1ccccc1)CCC(=O)N2C	Gli-Sufu block 91 | Gli antag conf 89 | Gli cytotox inactive | Wnt3a counter inactive
O=C(CN1C(=O)/C(=C\C=C\c2ccccc2)SC1=S)Nc1ccc(F)cc1	none
O=C(N/N=C\c1cc(Br)ccc1O)c1ccc(S(=O)(=O)N2CCCCC2)cc1	Gli-Sufu block 77.4 | Gli antag conf 75.6 | Gli cytotox 29.9 | Wnt3a counter 73.5
Cn1nc(CC(=O)Nc2ccc3c(c2)CCC3)c2ccccc2c1=O	Gli-Sufu block 72 | Gli antag conf 68 | Gli cytotox 41 | Wnt3a counter inactive
N#Cc1cccc(NCC(=O)Nc2cccc(S(=O)(=O)N3CCCCC3)c2)c1	none
CCOC(=O)c1cc(CC)sc1NC(=O)c1cc(OCC)c(OCC)c(OCC)c1	Gli-Sufu block 99 | Gli antag conf inactive | Gli cytotox inactive | Wnt3a counter inactive
CCCCNc1c(-c2ccc(OC)c(Sc3ccc(OC)cc3)c2)nc2cnccn12	none
C=C(C)CSc1nnc(-c2cc(-c3ccccc3)n[nH]2)n1N	none (no result: LRH-1 inv ag, Gli-Sufu block, SRC3 inh, NCOA1 inh)
CCCCOc1ccccc1NC(=O)c1scc2c1OCCO2	Gli-Sufu block 56 | Gli antag conf inactive | Gli cytotox inactive | Wnt3a counter inactive
COC(=O)[C@]12C[C@H](CC(=O)NCc3ccc(C)o3)C(=O)N(Cc3ccc(Cl)cc3Cl)C1=C[C@H](COCc1ccccc1)O[C@@H]2C	none (no result: LRH-1 inv ag, Gli-Sufu block, SRC3 inh, NCOA1 inh)
Cc1cnc(NC(=O)Nc2ccc(Cl)cc2)s1	Gli-Sufu block 76 | Gli antag conf 49 | Gli cytotox inactive | Wnt3a counter inactive
COc1cccc2nc3c(C(=O)NCCN(C)C)cccc3cc12	Gli-Sufu block 69.7, NCOA1 inh 63.4 | Gli antag conf 61.6 | Gli cytotox inactive | Wnt3a counter inactive
CCOC(=O)C1CSCCS(=O)(=O)N1Cc1ccc(F)cc1F (stereo not drawn)	none (no result: LRH-1 inv ag, Gli-Sufu block, SRC3 inh, NCOA1 inh)
